# A selection: hits, their analogues and other compounds. The true share with any hit is near 10%.
# GPT2 inh – Primary qHTS assay for inhibitors of Glutamate pyruvate transaminase 2 (GPT2). Recombinant GPT2, coupled pyruvate oxidase/HRP Amplex Red fluorescence. Potency, µM (highest dose often 57.7 µM), for inactives: top-dose activity change, negative = inhibition, usual class: inhibitors. 100,000 compounds, 0.25% hits; further: nearly all actives have a fitted effect of over 60% in size
#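 Inhibition is scored from Amplex Red fluorescence generated when pyruvate oxidase and HRP act on pyruvate released by GPT2. Reactions contain 10ng/uL enzyme, 250uM a-KG and 2mM L-alanine and run 30 min at room temperature.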
# NPR1 antag – Natriuretic polypeptide receptor (hNpr1) antagonism - Primary qHTS; Atrial natriuretic peptide receptor 1 (Homo sapiens), P16066; HEK293 hNpr1 GloSensor cGMP, ANP-stimulated luminescence; Potency, µM (top dose mostly 46.3 µM), for inactives: top-dose activity change, negative = inhibition, usual class: inhibitors; 76,000 compounds, 1.6% hits; calls by dose curve; further: nearly all actives have a fitted effect of over 60% in size
#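 Compound pre-incubated 30 min at room temperature on GloSensor-loaded HEK293 cells stably carrying hNpr1 and the pGS-40F cGMP biosensor. Stimulation uses hNppA at 0.1 nM final; luminescence is taken at baseline and 20 min post-agonist.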
# FLuc inh – Firefly luciferase inhibition profiling of diverse chemical library using quantitative high-throughput screening | Luciferin 4-monooxygenase (Photinus pyralis), P08659 | purified P. pyralis luciferase, luminescence, biochemical | Potency, µM (top dose mostly 115 µM), most hits filed as inhibitors | 76,000 compounds, 2.5% hits; further: nearly all actives have a fitted effect of over 65% in size
#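 Inhibitors were tested against purified firefly luciferase in a biochemical, low-substrate format (both substrates at 10uM) and luminescence measured with a CCD imager.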
# HEK293 tox – Cytotoxic Profiling in HEK 293 Cell Line of Diverse Libraries Using Quantitative High-Throughput Screening; HEK 293 viability, ATP luminescence (CellTiter-Glo), 48-72 h; Potency, µM (highest dose often 115 µM), for the others: at the highest dose activity change, negative = cytotoxicity, hits mostly inhibitors; 94,000 compounds, 6.6% hits; AID 1345083, 2018; further: nearly all actives have a fitted effect of over 60% in size
#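 Cells seeded first (HEK 293, 250 cells/well), then compound added by pintool. Incubation ran 48 or 72 hr at 37 degree Celsius. CellTiter-Glo was added and luminescence imaged after 10 min at room temperature.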
# NIH3T3 tox – Cytotoxic Profiling in NIH 3T3 Cell Line of Diverse Libraries Using Quantitative High-Throughput Screening | NIH 3T3 viability, CellTiter-Glo ATP luminescence, 48-72 h | 94,000 compounds, 4.3% hits | Potency, µM (series often up to 96.7 µM), inactives show at the top dose activity change, negative = cytotoxicity, usual class: inhibitors; further: nearly all actives have a fitted effect of over 55% in size
#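 Viability of NIH 3T3 cells after 48 or 72 hr compound treatment at 37 °C was assessed by CellTiter-Glo, with luminescence imaged following a 10 min room-temperature step.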
# * hit, by the source's call; i = inactive; ? = inconclusive; . = no result given; [ ] = dose if it differs, or a comment. Unless noted, the call rests on the fitted dose curve; in most records, active means well fitted curve in the direction sought with a large enough effect; inconclusive means small, poorly fitted or top-dose-only effect, or another doubt; inactive means no such curve, though single readings can be large; an effect the other way counts as inactive or inconclusive. On the % scale 0 is the no-effect control and ±100 the full control effect; potency means the concentration at half of the fitted maximal effect.
SMILES,GPT2 inh,NPR1 antag,FLuc inh,HEK293 tox,NIH3T3 tox
CCC(CC)c1cc([C@H]2CN3CC[C@H]2C[C@@H]3COC(=O)Nc2ccccc2)nc(-c2ccncc2)n1,?,-2%,i,-14%,-18%
CCCCCC(=O)N1C[C@H](C(=O)OCC)[C@H]2c3ccccc3N(CC3CC3)C(=O)[C@]21C,i,.,.,32µM*,?
Cc1nc(-c2ccc(F)cc2)cc([C@H]2CN3CC[C@H]2C[C@@H]3CNS(=O)(=O)Cc2ccccc2)n1,i,4%,i,35µM*,79µM*
CC(C)NC(=O)OC[C@H]1C[C@@H]2CCN1C[C@@H]2c1cc(-c2ccc3ccccc3c2)nn1C,?,-25%[70.6 µM],40µM*,28µM*,28µM*
OCC1CN(C2CCC2)CC12CCNCC2 (stereo not given),-9%,2%,i,2%,-17%
COc1cc2c(cc1OC1CCCC1)NC(=O)C21CCN(Cc2ccccc2O)CC1,-3%[88.5 µM],-20%[70.6 µM],i,40µM*,22µM*
CN1CCN(C(=O)Cc2c[nH]c3ncc(-c4cccc(OC(F)(F)F)c4)cc23)CC1,?,-1%[70.6 µM],i,?,79µM*
COc1cc2c(cc1OCc1ccccc1)NC(=O)C21CCN(C(=O)c2ccccc2)CC1,3%,3%,i,?,?
C#C[C@H]1CN2CC[C@H]1C[C@@H]2CNC(=O)c1ccc(-c2ccccc2)cc1,i,1%[70.6 µM],i,89µM*,112µM*
COc1cc2c(cc1OCc1ccccc1)NC(=O)C21CCN(Cc2ccncc2)CC1,1%[88.5 µM],?,i,?,?
COc1ccc2c(c1)C1(CCN(C(=O)Nc3cccc(C)c3)C1)C(=O)N2C (stereo not given),i,-8%,i,-16%,-7%
O=C(c1cccs1)N1[C@H]2CC[C@@H]1c1cnc(-c3ccc(F)cc3)nc1C2,-29%,11µM*,?,?,?
C#C[C@H]1CN2CC[C@H]1C[C@@H]2CNC(=O)c1ccc(C#N)cc1,-4%[88.5 µM],5%[70.6 µM],i,0%[172 µM],0%[138 µM]
O=S(=O)(NC[C@H]1C[C@@H]2CCN1C[C@@H]2CN1CCc2ccccc2C1)c1ccc(Cl)cc1,1%,4%,i,22µM*,22µM*
CC(=O)NC[C@H]1C[C@@H]2CCN1C[C@@H]2c1cc(-c2ccccc2)nc(C)n1,2%[88.5 µM],1%[70.6 µM],i,-30%[172 µM],?
C/C=C(/C)C1C=CC2CC(C)CC(C)C2C1/C(O)=C1\C(=O)NC(CC(C)(O)C(=O)O)C1=O (stereo not given),i,.,.,.,.
CCC(CC)c1cc([C@H]2CN3CC[C@H]2C[C@@H]3CO)nc(-c2ccncc2)n1,-12%[88.5 µM],-28%[70.6 µM],i,112µM*,112µM*
COc1cc2c(cc1OCc1ccccc1)NC(=O)C21CCN(C(C)=O)CC1,-21%[88.5 µM],-3%[70.6 µM],?,?,40µM*
COc1cc(NC(=O)OC[C@H]2C[C@@H]3CCN2C[C@@H]3c2cc(-c3ccc(N(C)C)cc3)nc(C)n2)cc(OC)c1,4%,?,?,5.6µM*,7.9µM*
COc1ccc(S(=O)(=O)NC[C@H]2C[C@@H]3CCN2C[C@@H]3CN2CCc3ccccc32)cc1,-18%[88.5 µM],2%[70.6 µM],i,28µM*,40µM*
COc1ccc(-c2cc([C@H]3CN4CC[C@H]3C[C@@H]4CNC(=O)Nc3ccccc3)n(C)n2)cc1OC,0%,-1%,i,?,?
CCOC(=O)[C@H]1CN(C(=O)OCC)[C@]2(C)C(=O)Nc3ccccc3[C@H]12,.,.,.,-22%,?
CCC(CC)c1cc([C@H]2CN3CC[C@H]2C[C@@H]3CNC2CCN(C(C)=O)CC2)nc(-c2ccncc2)n1,i,-8%,i,79µM*,?
CCC(CC)c1cc([C@H]2CN3CC[C@H]2C[C@@H]3CNC(=O)c2cccs2)nc(-c2ccncc2)n1,-13%,?,i,?,22µM*
O=S(=O)(NC[C@H]1C[C@@H]2CCN1C[C@@H]2CN1CCCC1)c1ccc(Cl)cc1,-27%[88.5 µM],-1%[70.6 µM],i,?,79µM*
SMILES,GPT2 inh,NPR1 antag,FLuc inh,HEK293 tox,NIH3T3 tox
O=c1c(-c2cccs2)ccc2n1C[C@H]1C[C@@H]2CN(Cc2cc3ccccc3o2)C1,i,-20%[70.6 µM],i,89µM*,?
O=C(c1ccoc1)N1CC(CO)C2(CCNCC2)C1 (stereo not given),i,6%,i,-4%,2%
CS(=O)(=O)NC[C@H]1C[C@@H]2CCN1C[C@@H]2CN1CCc2ccccc2C1,2%[88.5 µM],8%[70.6 µM],i,-21%[172 µM],-22%[174 µM]
CC(C)C(=O)N1CC[C@@H]2COCCN(Cc3cccnc3)[C@@H]2C1,-4%,-2%,i,-3%,5%
CC[C@H]1CN2CC[C@H]1C[C@@H]2CN(Cc1ccc(SC)cc1)Cc1ccc(SC)cc1,-3%[88.5 µM],-14%[70.6 µM],i,7.1µM*,10µM*
COc1ccc(-c2cc([C@H]3CN4CC[C@H]3C[C@@H]4CNC(=O)Nc3ccccc3)n(C)n2)cc1,i,2%,i,?,79µM*
CC[C@H]1CN2CC[C@H]1C[C@@H]2CNCc1ccc(-c2ccccc2)cc1,-8%[88.5 µM],-16%[70.6 µM],i,25µM*,28µM*
Cc1nc(-c2ccc(C(F)(F)F)cc2)cc([C@H]2CN3CC[C@H]2C[C@@H]3CNS(C)(=O)=O)n1,?,1%,i,?,40µM*
CCOC(=O)[C@H]1CN([S+](=O)([O-])c2cccs2)[C@]2(C)C(=O)N(CCOC)c3ccccc3[C@H]12,-10%[27.3 µM],.,.,-18%[57.5 µM],?
CN1CCNc2cc(Nc3ccncc3)ncc2C1,-18%[88.5 µM],7%[70.6 µM],i,?,?
COCC(=O)NC[C@H]1C[C@@H]2CCN1C[C@@H]2c1cc(C2CCCCC2)nn1C,-16%[88.5 µM],-2%[70.6 µM],i,0%[172 µM],-11%[174 µM]
CCC(CC)c1cc([C@H]2CN3CC[C@H]2C[C@@H]3CNC(=O)c2ccc(N(C)C)cc2)nc(-c2ccncc2)n1,i,-22%,i,20µM*,?
CCC(CC)c1cc([C@H]2CN3CC[C@H]2C[C@@H]3CNC(=O)Cc2cccs2)nc(-c2ccncc2)n1,-4%,?,i,40µM*,28µM*
CC[C@H]1CN2CC[C@H]1C[C@@H]2CNC(=O)Nc1ccccc1,i,3%[70.6 µM],i,i,1%[230 µM]
